Most compounds without a hit are left out; they make up all but 3.6% or so of the library.
BoNT F protease: BoNT/F light chain protease inhibitors, primary screen, biochemical, flow cytometry, MLPCN library; inhibition, % at 10 µM; Multiplex microsphere protease cleavage assay; 360,000 compounds, 0.22% hits; in the data active means inhibition above about 35%, passing the limit was not always enough; inconclusive means no clear call, values can overlap the other calls
Anthrax LF prot: Bacillus anthracis LF protease inhibitors, primary screen, biochemical, multiplex microsphere, MLPCN library; multiplex microsphere protease cleavage assay; AID 588501, 2011; inhibition, % at 10 µM; 360,000 compounds, 0.12% hits
BJeLR viability: MLPCN primary cell-based screen for lethality selective to Ras in HRASV12 cells; AID 1554, 2009; BJeLR (HRASV12) viability, CellTiter-Glo ATP luminescence, 48 h; inhibition, % (no concentration beside the values); 300,000 compounds, 0.17% hits; in the data active means inhibition above about 50%; inconclusive means no clear call, values can overlap the other calls
BoNT A protease: BoNT/A light chain protease inhibitors, primary screen, biochemical, flow cytometry, MLPCN library. multiplex microsphere protease substrate cleavage. inhibition, % at 10 µM. 360,000 compounds, 0.17% hits
3CLpro inhibitor: SARS-CoV 3CLpro protease inhibitors, primary screen, biochemical, quenched FRET; 290,000 compounds, 0.14% hits; AID 1706, 2009; recombinant SARS-CoV 3CLpro, quenched FRET peptide cleavage; inhibition, % at 6 µM; Replicase polyprotein 1ab (Severe acute respiratory syndrome coronavirus), P0C6X7; in the data active means inhibition above about 12%
Autofluor counter: compound fluorescence in toxin protease inhibitor counterscreen | fluorescence intensity (concentration not given with the values) | 360,000 compounds, 3.1% hits | compound autofluorescence counterscreen, microsphere flow cytometry; active compounds read high | AID 624483; in the data active means fluorescence intensity above about 16000; inconclusive means no clear call, values can overlap the other calls
BoNTA LC inh 1: BoNT/A light chain protease inhibitors, confirmation, biochemical, flow cytometry, cherry pick 1; shares compounds with BoNT F protease; multiplex microsphere protease assay; inhibition, % at 10 µM; 720 compounds, 3% hits; AID 602139, 2011; in the data active means inhibition above about 32%
BoNTF LC inh 1: BoNT/F light chain protease inhibitors, confirmation, biochemical, flow cytometry, cherry pick 1; shares compounds with BoNT F protease; multiplex microsphere protease cleavage assay; inhibition, % at 10 µM; 720 tested, under 10 active; AID 602140, 2011; call rule not given here
Anthrax LF CP1: Bacillus anthracis LF protease inhibitors, confirmation, biochemical, multiplex microsphere, cherry pick 1. shares compounds with BoNT F protease. multiplex microsphere protease cleavage assay. inhibition, % at 10 µM. 720 tested, under 10 active. AID 602142, 2011; call rule not given here
Each line names hits and unclear results; the compound was inactive in the other large screens (follow-up assays come after a bar, where shown). Unless noted, no stated cut-off is given here; in the data, active means inhibition above about 30%; inconclusive means no clear call, values can overlap the other calls; inactive means below that.

CCn1c(CCNC(=O)c2ccc(OC)c(OC)c2)nc2ccccc21	BoNT F protease 40 | BoNTA LC inh 1 inactive | BoNTF LC inh 1 inactive | Anthrax LF CP1 inactive
O=C(O)CSc1nnc(-c2ccc(Cl)cc2)n1-c1ccccc1	BoNT F protease 36 | BoNTA LC inh 1 inactive | BoNTF LC inh 1 inactive | Anthrax LF CP1 inactive
Cc1cccc(C2c3[nH]c4ccccc4c3CCN2C(=O)c2cc(CC(C)C)[nH]c(=O)n2)n1 (stereo not given)	none
COc1cc(C(=O)NCC(=O)OCc2ccc(F)cc2)cc(OC)c1OC	none (no result: BJeLR viability, 3CLpro inhibitor)
O=C(CCS(=O)(=O)c1ccc(Cl)cc1)Nc1nc(-c2cccnc2)cs1	BoNT A protease 51 | BoNTA LC inh 1 inactive | BoNTF LC inh 1 inactive | Anthrax LF CP1 inactive
COc1ccc2nc(C)cc(NCc3ccc(F)cc3)c2c1	BoNT F protease 134, Autofluor counter 84261 | BoNTA LC inh 1 inactive | BoNTF LC inh 1 74 | Anthrax LF CP1 inactive
COc1ccccc1C(=O)NC(=O)COC(=O)c1ccc(C)o1	BoNT F protease inconclusive (no result: 3CLpro inhibitor)
CCN(CC)C(=O)C(Sc1ccccc1)c1ccccc1 (stereo not given)	BoNT F protease 57, Anthrax LF prot inconclusive, Autofluor counter inconclusive | BoNTA LC inh 1 inactive | BoNTF LC inh 1 inactive | Anthrax LF CP1 inactive
CSc1ccccc1NC(=O)CSc1cccc[n+]1[O-]	none (no result: BJeLR viability, 3CLpro inhibitor)
O=C1c2ccccc2C(=O)N1CCCc1nc2ccccc2c(=O)n1-c1cccnc1	none (no result: BoNT F protease, Anthrax LF prot, BoNT A protease, Autofluor counter)
COc1cc(SC)ccc1C(=O)NCCN1CCOCC1	BoNT F protease inconclusive, Anthrax LF prot 37 | BoNTA LC inh 1 inactive | BoNTF LC inh 1 inactive | Anthrax LF CP1 inactive
Cc1ccc(/C=C/C(=O)Nc2cc(=O)n(C)c(=O)n2C)o1	none
CCOCCCNC(=O)C(c1ccc(C)cc1)N(Cc1ccc2c(c1)OCO2)C(=O)CNC(C)=O (stereo not given)	BoNT F protease 35 | BoNTA LC inh 1 inactive | BoNTF LC inh 1 inactive | Anthrax LF CP1 inactive
CC(C)C[C@H]1CNC(=S)N1C[C@H]1CCCN1C[C@H](CC(C)C)N1C[C@H](Cc2ccc(O)cc2)N(CC2CCCCC2)C1=S	none (no result: BJeLR viability, 3CLpro inhibitor)
CCc1nnc(NC(=O)COc2ccccc2[N+](=O)[O-])s1	BoNT F protease inconclusive, Anthrax LF prot 30 | BoNTA LC inh 1 inactive | BoNTF LC inh 1 inactive | Anthrax LF CP1 inactive
COc1ccc(CN2CCN(CC3CC3)CC2CCO)c(C)c1C (stereo not given)	Anthrax LF prot 43 | BoNTA LC inh 1 inactive | BoNTF LC inh 1 inactive | Anthrax LF CP1 inactive
Cc1ccc(S(=O)(=O)N2CC(C)N(C(=O)N3CCOCC3)C2)cc1 (stereo not given)	none
COc1ccc(N(C(=O)c2snc(C(N)=O)c2N)C(C(=O)NCC2CCCO2)c2ccc3ncccc3c2)cc1OC (stereo not given)	BoNT F protease 38 | BoNTA LC inh 1 inactive | BoNTF LC inh 1 inactive | Anthrax LF CP1 inactive
CC1(C(=O)NS(=O)(=O)c2ccc(Cl)cc2)CCN1C(=O)c1ccc(C2CCCCC2)cc1 (stereo not given)	none (no result: BJeLR viability, 3CLpro inhibitor)
O=C(OCc1cncs1)c1cccs1	none
O=S(=O)(c1cccc(C(F)(F)F)c1)N1CCC(CO)(CCCc2ccccc2)CC1	Anthrax LF prot 49 | BoNTA LC inh 1 inactive | BoNTF LC inh 1 inactive | Anthrax LF CP1 inactive
O=C(O)c1ccc(Nc2ncnc3scc(-c4ccccc4)c23)cc1	none
CC(Sc1nnc(C(F)(F)F)n1C)C(=O)Nc1ccc(S(N)(=O)=O)cc1 (stereo not given)	none
CC(=O)c1cnn(-c2c(Cl)cc(Cl)cc2Cl)c1C	BoNT F protease 38 | BoNTA LC inh 1 inactive | BoNTF LC inh 1 inactive | Anthrax LF CP1 inactive
CCOc1cc2c3c(c1)C1(OCCO1)C(=O)N3C(C)(C)CC2C (stereo not given)	none
Cn1nnnc1SCC(=O)c1ccc(Br)s1	none
Cc1ccn2c(NC(C)(C)C)c(-c3cccs3)nc2c1	none
COc1ccc2c(c1)C1CC(C)(NC(=O)C1S(=O)(=O)c1ccc(F)cc1)O2 (stereo not given)	none
COCCN1C(=O)N(c2cccc(C)c2)C(=O)C1CC(=O)Nc1ccc(OC)cc1 (stereo not given)	BoNT F protease 37 | BoNTA LC inh 1 inactive | BoNTF LC inh 1 inactive | Anthrax LF CP1 inactive
O=C(CCn1ccnc1)Nc1ccc2ccccc2c1	BoNT F protease 38 | BoNTA LC inh 1 inactive | BoNTF LC inh 1 inactive | Anthrax LF CP1 inactive
Cc1ccc(-c2nc(C(=O)NC3CCCCCC3)no2)cc1	none
O=C(O)C1CCCCC1C(=O)NCCCN1CCCC1=O (stereo not given)	BoNT F protease 48 | BoNTA LC inh 1 inactive | BoNTF LC inh 1 inactive | Anthrax LF CP1 inactive
CCOc1cc2[nH]c(=S)n(C3CC3)c(=O)c2cc1OCC	none
CCOc1ccc(-c2nc(CSc3nncs3)cs2)cc1OC	BoNT F protease 41, Autofluor counter inconclusive | BoNTA LC inh 1 inactive | BoNTF LC inh 1 inactive | Anthrax LF CP1 inactive
O=C(CSc1ncn[nH]1)NCCOc1ccccc1	none
O=C(Nc1ccc(S(=O)(=O)NCc2ccco2)cc1)c1cccc(F)c1	none
Cc1ccc(NC(=O)Cn2c([N+](=O)[O-])cnc2C)cc1	none
CSc1ccc(CN(C)CC(=O)NCCc2ccccc2)cc1	BoNT F protease 40 | BoNTA LC inh 1 inactive | BoNTF LC inh 1 inactive | Anthrax LF CP1 inactive
CCc1ccc(N(CC(=O)N2CCCC2)S(C)(=O)=O)cc1	none (no result: BJeLR viability, 3CLpro inhibitor)
Cc1ccc(C2CC(c3ccc(NS(C)(=O)=O)cc3)=NN2C(=O)c2ccco2)cc1 (stereo not given)	BoNT F protease 36 | BoNTA LC inh 1 inactive | BoNTF LC inh 1 inactive | Anthrax LF CP1 inactive
O=C(NCCC1CCCC1)c1cccs1	BoNT F protease inconclusive, Anthrax LF prot 31, BoNT A protease inconclusive | BoNTA LC inh 1 inactive | BoNTF LC inh 1 inactive | Anthrax LF CP1 inactive
Cc1csc(NC(C)c2nc3cc(Cl)c(N4CCCCC4)cc3n2CCOCCO)n1 (stereo not given)	none (no result: 3CLpro inhibitor)
